GLS inhibitor = inhibitors of human glutaminase (GLS) | GLS enzymatic activity, qHTS titration | Potency, µM (highest dose often 45.5 µM), hits mostly inhibitors | hit rate 0.21% among 410,000
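hKGA; 45 mM KH2PO4 pH 8.2 + 0.02% Tween-20; cpd via pin tool; 1 mM Gln soln; GluOx/HRP/Amplex Red; RT 30 min; fluor. t0 & final.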
JMJD2A Tudor = JMJD2A Tudor domain (human) inhibition. O75164. AlphaScreen JMJD2A-Tudor / H3K4me3 peptide binding. Potency, µM (highest dose often 114 µM), usual class: inhibitors. hit rate 4.4% among 390,000; note: nearly all actives have a fitted effect of over 50% in size
BAZ2B inh = inhibitors of human BAZ2B bromodomain | hit rate 4.4% among 360,000 | Potency, µM (titrated, usually from 114 µM), hits mostly inhibitors | AID 504333 | Q9UIF8 | AlphaScreen BAZ2B-H3K14Ac peptide displacement; note: nearly all actives have a fitted effect of over 60% in size
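BAZ2B (50 nM) with biotin-H3(5-23)K14Ac peptide (50 nM) in PBS pH 7.4, 0.01% Tween-20, preformed 30 min, then compound 30 min at room temperature; top concentration 110uM. AlphaScreen streptavidin donor/nickel chelate acceptor beads (10 ug/mL final), 20 min dark, signal read.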
HP1b chromo inh = HP1-beta chromodomain-methylated histone interaction inhibition; AlphaScreen HP1-beta / biotin-H3K9me3 peptide binding; Potency, µM (highest dose often 114 µM), most hits filed as inhibitors; P83916; AID 540317; hit rate 0.56% among 390,000; note: nearly all actives have a fitted effect of over 70% in size
Target sequence (P83916 whole entry, looked up): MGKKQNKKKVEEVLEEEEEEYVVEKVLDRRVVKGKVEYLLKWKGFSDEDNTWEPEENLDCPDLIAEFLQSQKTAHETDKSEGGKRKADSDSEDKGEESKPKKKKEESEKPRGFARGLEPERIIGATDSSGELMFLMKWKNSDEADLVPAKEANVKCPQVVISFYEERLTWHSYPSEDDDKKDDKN
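Compound inhibition of the preformed complex between 50 nM HP1-beta and 50 nM biotinylated H3K9me3 peptide was read by AlphaScreen. Buffer was PBS pH 7.4 with 0.01% Tween-20. Incubations ran 30 min at room temperature, with 10 ug/mL donor/acceptor beads.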
G9a block = blocks human histone lysine methyltransferase G9a; Potency, µM (doses to about 102 µM), hits mostly inhibitors; hit rate 8.8% among 350,000; G9a H3K9 monomethylation, AlphaScreen, 2 h; Q96KQ7; AID 504332; note: nearly all actives have a fitted effect of over 75% in size
Target sequence (Q96KQ7 913-1193 limits assumed): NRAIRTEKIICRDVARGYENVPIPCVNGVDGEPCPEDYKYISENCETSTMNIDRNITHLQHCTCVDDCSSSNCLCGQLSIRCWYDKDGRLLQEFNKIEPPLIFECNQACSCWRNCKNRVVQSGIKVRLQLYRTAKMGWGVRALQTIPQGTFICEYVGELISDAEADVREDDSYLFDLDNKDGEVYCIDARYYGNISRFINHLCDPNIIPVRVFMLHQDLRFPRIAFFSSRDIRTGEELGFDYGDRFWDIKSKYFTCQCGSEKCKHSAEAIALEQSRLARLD
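Signal arises when biotinylated H3K9 peptide, once monomethylated, bridges streptavidin donor and antibody-captured acceptor beads. Enzyme at 20 nM was preincubated 15 min with test compounds; peptide 500 nM and SAM 20 uM then reacted for 2 h.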
Of the large screens only hits and unclear results are named; the others gave an inactive call. A selection: hits, their analogues and other compounds. The true share with any hit is near 10%. Calls come from the whole dose curve; as a rule, active = well fitted curve in the direction sought with a large enough effect; inconclusive = small, poorly fitted or top-dose-only effect, or another doubt; inactive = no such curve, though single readings can be large; an effect the other way counts as inactive or inconclusive.

Cc1csc(N(C)C(=O)CSc2nnc(COc3cccc4ccccc34)o2)n1	G9a block 10µM
CCOC(=O)C1(Cc2cccc(Cl)c2)CCCN(C(=O)c2cn[nH]c2)C1 (stereo unspecified)	none (no result: G9a block)
COc1cc(OC)cc(C(=O)N2CCN(C3CCN(Cc4ccccc4)CC3)CC2)c1	JMJD2A Tudor 1.1µM, BAZ2B inh 14µM, HP1b chromo inh inconclusive, G9a block 2.5µM
CCOc1ccc2nc(CN3CCN(Cc4ccccc4OCC)C(CCO)C3)ccc2c1 (stereo unspecified)	G9a block inconclusive
CCOc1cc2[nH]c(=S)n(CC3CCCN3CC)c(=O)c2cc1OCC (stereo unspecified)	JMJD2A Tudor inconclusive, G9a block inconclusive
COc1cc(/C=C(\C#N)c2nc(-c3cc4ccccc4oc3=O)cs2)ccc1O	G9a block inconclusive
Nc1nc2ccc(NC(=O)c3ccco3)cc2s1	G9a block inconclusive
NC(=O)C1CCN(C(=O)CN(c2cccc(Cl)c2)S(=O)(=O)c2ccccc2)CC1	none
Cc1nc2sc3c(O)cc(=O)[nH]c3c2c(C)c1C	G9a block 50µM
CC(=O)c1ccccc1OCC(O)CN1CCN(CCN2C(=O)c3cccc4cccc(c34)C2=O)CC1 (stereo unspecified)	none
Cn1c(=O)n(C)c2cc(/C=N/N=C3/NC(=O)C(CC(=O)O)S3)ccc21 (stereo unspecified)	JMJD2A Tudor 32µM, BAZ2B inh 50µM, HP1b chromo inh inconclusive
CCOC(=O)c1c(C)oc2c1cc(NS(=O)(=O)c1ccc(C(=O)O)cc1)c1ccccc12	G9a block 35µM
O=C(CCS(=O)(=O)c1cc(Br)cc2c1N(C(=O)C1CC1)CC2)N1CCN(c2ccc(F)cc2)CC1	none
CCCCC(Br)C(=O)Nc1ccc(S(=O)(=O)Nc2cc(C)nc(C)n2)cc1 (stereo unspecified)	G9a block 50µM
O=C(/C=C/c1ccc(O)cc1)c1ccc(NC2=C(N3CCCCC3)C(=O)c3ccccc3C2=O)cc1	JMJD2A Tudor 20µM, BAZ2B inh inconclusive, G9a block 14µM
CCCCc1nc(NCCNC(=O)c2ccco2)c(C#N)c2c1CSC(C)(C)C2	JMJD2A Tudor inconclusive, BAZ2B inh inconclusive, G9a block inconclusive
Cc1ccc(-c2nc3cc(C(C)C)ccc3o2)cc1NC(=O)c1cc([N+](=O)[O-])ccc1N1CCOCC1	BAZ2B inh 89µM
COc1ccccc1NC(=O)CSc1nc2ccccc2c2nc(-c3ccccc3)nn12	JMJD2A Tudor 32µM
COc1ccc2[nH]cc(S(=O)(=O)c3ccc(C)c(C)c3)c(=O)c2c1	none
CCOc1ccc(NC(=S)NC(=O)/C=C/c2ccc(OC)c(OC)c2)c([N+](=O)[O-])c1	JMJD2A Tudor inconclusive, G9a block 50µM
COc1cccc(CNS(=O)(=O)c2ccc(-c3cc(C(F)(F)F)on3)s2)c1	none
CC(=O)c1cccc(-n2c(CCC(=O)O)ccc2-c2ccccc2)c1	G9a block 40µM
NC(=O)N/N=C/c1ccc(-c2cccc(C(F)(F)F)c2)o1	none
CCN(CC)C(=O)CSc1nnc(-c2ccccc2)n1-c1ccccc1	JMJD2A Tudor 50.1µM, G9a block 28.2µM
COc1ccc(CNC(=O)CN(c2cc(C)cc(C)c2)S(=O)(=O)c2c(C)[nH]c(=O)[nH]c2=O)cc1	none
O=C1OC2(c3ccccc31)c1ccccc1-c1ccccc12	none (no result: BAZ2B inh, G9a block)
COC(=O)c1sc2nc(SCC(=O)N(C)c3ccccc3)n(N)c(=O)c2c1C	G9a block 25µM
Cc1ccc(/C(O)=C2\C(=O)C(=O)N(C)C2c2ccc([N+](=O)[O-])cc2)cc1 (stereo unspecified)	none
c1cc2c3c(cccc3c1)NC(c1ccc3c(c1)OCO3)N2	JMJD2A Tudor 40µM, BAZ2B inh 40µM, HP1b chromo inh inconclusive, G9a block 35µM
Cc1ccc(-c2[nH]c3cc(C(=O)NCCCn4ccnc4)ccc3c(=O)c2O)cc1	BAZ2B inh 56.2µM
NC(=O)c1ccc[n+](Cc2ccccc2)c1	G9a block 71µM
O=C(O)c1ccc(N=NN2CCCC2)cc1	G9a block 35.5µM
COc1ccc(N2CCN(C(=O)CCC(=O)c3cc(C)sc3C)CC2)cc1	JMJD2A Tudor inconclusive, BAZ2B inh inconclusive, G9a block 50.1µM
O=C(Nc1ccc2c(c1)CCCN2C(=O)c1cccs1)c1ccccc1C(F)(F)F	none
Cc1cnc(NC(=O)c2c(O)c3cccc4c3n(c2=O)CCC4)s1	none (no result: GLS inhibitor, JMJD2A Tudor, HP1b chromo inh)
COc1cc(C)c(CN2CCSCC2)cc1C	JMJD2A Tudor 32µM, BAZ2B inh inconclusive
CCC(=O)Nc1ccc2nc3c(=O)[nH]c(=S)[nH]c3nc2c1	GLS inhibitor inconclusive, JMJD2A Tudor 56.2µM, BAZ2B inh 50.1µM, HP1b chromo inh inconclusive, G9a block 31.6µM
CC1=NN(C(N)=S)C(=O)C1N=Nc1ccc(Cl)cc1 (stereo unspecified)	JMJD2A Tudor inconclusive, HP1b chromo inh inconclusive, G9a block 71µM
COc1cccc2c1C(=O)c1c(O)c3c(c(O)c1C2=O)C[C@](O)(C(=O)CO)C[C@@H]3O[C@H]1C[C@H](N)[C@@H](O)[C@H](C)O1	G9a block inconclusive (no result: JMJD2A Tudor, BAZ2B inh, HP1b chromo inh)
Cc1cc(C)cc(NC(=O)CSc2nc(N)c(NC(=O)c3cccs3)c(=O)[nH]2)c1	G9a block 11µM
Cc1[nH]c(=S)c(C#N)c(C)c1Cc1ccccc1	GLS inhibitor inconclusive, JMJD2A Tudor inconclusive, G9a block inconclusive
CN1C(=O)/C(=C\c2cccc(OCc3ccccc3)c2)SC1=S	BAZ2B inh inconclusive
COc1ccc(CC(=O)OCC(=O)NC2CCCC(C)C2C)cc1 (stereo unspecified)	none (no result: BAZ2B inh, G9a block)
COc1ccc(/C=N/N2CCN(C3c4ccccc4-c4ccccc43)CC2)cc1OC	none
CC(C)(C)C(=O)NC(=S)Nc1sc2c(c1C(N)=O)CCC2	HP1b chromo inh inconclusive, G9a block 5.6µM
CCN(CC)c1ccc(S(=O)(=O)N2CCOCC2)cc1NC(=O)CSc1ccccc1	none
NS(=O)(=O)c1ccc(CCNC(=O)CSc2ccccc2)cc1	none
O=C(CSc1ccc2nnc(-c3cccnc3)n2n1)N1CCc2ccccc21	G9a block inconclusive (no result: GLS inhibitor, JMJD2A Tudor, HP1b chromo inh)
CC(C)CC1NC(=O)c2cc3ccccc3cc2-n2c1nc1ccc(F)cc1c2=O (stereo unspecified)	none (no result: JMJD2A Tudor, BAZ2B inh, HP1b chromo inh, G9a block)
O=c1oc2ccccc2c(O)c1/C=C1\C=Nc2ccccc21	GLS inhibitor inconclusive, BAZ2B inh inconclusive (no result: G9a block)
COc1ccc(CNC(=O)CCS(=O)(=O)c2ccc(Br)cc2)cc1	JMJD2A Tudor inconclusive, BAZ2B inh 50µM, HP1b chromo inh inconclusive, G9a block 45µM
COc1ccc(N2CCN(C(=O)CSc3nnc4c(C)cc5cc(C)ccc5n34)CC2)cc1	BAZ2B inh inconclusive, G9a block 45µM
Cc1nn(C)c(Oc2cccc(Cl)c2)c1C#N	GLS inhibitor inconclusive, JMJD2A Tudor 20µM
CC(C)CCNC(=O)C1C2C=CC3(CN(Cc4ccccc4Cl)C(=O)C13)O2 (stereo unspecified)	none
CCc1c(C)sc(NC(=O)C2CC2c2ccccc2)c1C(N)=O (stereo unspecified)	G9a block 14.1µM
COc1ccc2c(C)cc(SCC(=O)Nc3ncc(Cl)cc3Cl)nc2c1	G9a block 25µM
O=C(NC1CCN(Cc2ccccc2)CC1)c1ccccc1Cl	G9a block inconclusive
CC(C)c1cc(CNC(=O)CC2C(=O)NCCN2CC2CCCCC2)on1 (stereo unspecified)	G9a block 50.1µM
CCN1C2=C(C(=O)CCC2)C(c2ccc(O)cc2)C2=C1CCCC2=O	G9a block 20µM
Cc1sc2ncnc(Sc3ccccc3C(=O)O)c2c1C	none
CCOC(=O)C1CCCN(C(=O)CCNS(=O)(=O)c2ccc(Br)cc2)C1 (stereo unspecified)	none
O=C(CSc1n[nH]c(-c2ccccn2)n1)Nc1ccc(F)cc1	JMJD2A Tudor 5.62µM, BAZ2B inh 3.98µM
Cc1ccccc1OCCC(=O)OCC(=O)N(C)c1c(N)n(Cc2ccccc2)c(=O)[nH]c1=O	G9a block 45µM
CC(C)CN(C(=O)COC(=O)c1ccccc1SCC(=O)NC1CCCCCC1)C1CCS(=O)(=O)C1 (stereo unspecified)	none
